Where a chain is given by its changes, count along the chain named.
Experiments:
Test in all cases: PBM; 200 nM protein, PBS
Conditions in all cases: dsDNA, one strand shown
PAX4 [1] = biological target: T1, PAX4 (Homo sapiens, UniProt O43316 9-242, R200K)
T1 sequence: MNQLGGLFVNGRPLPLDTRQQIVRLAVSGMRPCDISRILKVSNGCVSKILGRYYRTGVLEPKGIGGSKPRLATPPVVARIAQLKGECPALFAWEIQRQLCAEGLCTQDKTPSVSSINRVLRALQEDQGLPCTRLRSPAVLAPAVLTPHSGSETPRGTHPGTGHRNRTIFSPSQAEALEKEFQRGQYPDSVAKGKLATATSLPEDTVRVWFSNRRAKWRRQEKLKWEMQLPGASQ

PAX4 [2] = biological target: T2, PAX4 (Homo sapiens, UniProt O43316 9-242)
T2 sequence: T1 sequence with K192R

PAX4 [3] = biological target: T3, PAX4 (Homo sapiens, UniProt O43316 9-242, R200Q)
T3 sequence: T1 sequence with K192Q

HOXA2 [4] = biological target: HOXA2 (Homo sapiens, UniProt O43364 129-215, R185T)
HOXA2 [5] = biological target: HOXA2 (Homo sapiens, UniProt O43364 129-215, R185K)
PAX4 [6] = biological target: T4, PAX4 (Homo sapiens, UniProt O43316 9-242, F177V)
T4 sequence: T1 sequence with F169V, K192R

PAX4 [7] = biological target: T5, PAX4 (Homo sapiens, UniProt O43316 9-242, F177Y)
T5 sequence: T1 sequence with F169Y, K192R

PAX4 [8] = biological target: T6, PAX4 (Homo sapiens, UniProt O43316 9-242, R227W)
T6 sequence: T1 sequence with K192R, R219W

HOXA2 [9] = biological target: HOXA2 (Homo sapiens, UniProt O43364 129-215, Y150S)
HOXA2 [10] = biological target: HOXA2 (Homo sapiens, UniProt O43364 129-215)
NKX2-6 = biological target: T7, NKX2-6 (Homo sapiens, UniProt A6NCS4 118-204, R150C)
T7 sequence: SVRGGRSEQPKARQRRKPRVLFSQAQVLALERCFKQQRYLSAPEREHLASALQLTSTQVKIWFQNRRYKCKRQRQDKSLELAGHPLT

MSX2 [11] = biological target: MSX2 (Homo sapiens, UniProt P35548 130-214, R199I)
MSX2 [12] = biological target: MSX2 (Homo sapiens, UniProt P35548 130-214)
MSX2 [13] = biological target: MSX2 (Homo sapiens, UniProt P35548 130-214, F161Y)
ALX3 [14] = biological target: ALX3 (Homo sapiens, UniProt O95076 139-225, N203Q)
ALX3 [15] = biological target: ALX3 (Homo sapiens, UniProt O95076 139-225)
ALX3 [16] = biological target: ALX3 (Homo sapiens, UniProt O95076 139-225, L168Q)
ALX3 [17] = biological target: ALX3 (Homo sapiens, UniProt O95076 139-225, L168V)
ALX3 [18] = biological target: ALX3 (Homo sapiens, UniProt O95076 139-225, N203S)
Chain of ALX3 (Homo sapiens, UniProt O95076 139-225, N203S) (O95076 139-225 N203S): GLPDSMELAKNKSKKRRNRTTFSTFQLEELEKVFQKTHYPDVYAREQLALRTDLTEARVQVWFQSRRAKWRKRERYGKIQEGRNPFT

Chain of HOXA2 (Homo sapiens, UniProt O43364 129-215, R185T) (O43364 129-215 R185T): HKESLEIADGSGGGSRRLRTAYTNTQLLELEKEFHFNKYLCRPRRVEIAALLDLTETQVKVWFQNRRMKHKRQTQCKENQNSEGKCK
Chain of HOXA2 (Homo sapiens, UniProt O43364 129-215, R185K) (O43364 129-215 R185K): as the sequence (O43364 129-215 R185T) above, with T57K counted along it
Chain of HOXA2 (Homo sapiens, UniProt O43364 129-215) (O43364 129-215): as the sequence (O43364 129-215 R185T) above, with T57R counted along it
Chain of HOXA2 (Homo sapiens, UniProt O43364 129-215, Y150S) (O43364 129-215 Y150S): as the sequence (O43364 129-215 R185T) above, with Y22S, T57R counted along it
Chain of MSX2 (Homo sapiens, UniProt P35548 130-214) (P35548 130-214): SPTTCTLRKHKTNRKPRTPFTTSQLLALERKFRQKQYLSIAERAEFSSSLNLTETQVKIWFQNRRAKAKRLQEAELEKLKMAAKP
Chain of MSX2 (Homo sapiens, UniProt P35548 130-214, F161Y) (P35548 130-214 F161Y): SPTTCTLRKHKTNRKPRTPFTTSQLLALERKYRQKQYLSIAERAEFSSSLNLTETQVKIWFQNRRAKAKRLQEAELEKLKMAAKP
Chain of ALX3 (Homo sapiens, UniProt O95076 139-225) (O95076 139-225): as the sequence (O95076 139-225 N203S) above, with S65N counted along it
Chain of ALX3 (Homo sapiens, UniProt O95076 139-225, N203Q) (O95076 139-225 N203Q): as the sequence (O95076 139-225 N203S) above, with S65Q counted along it
Chain of ALX3 (Homo sapiens, UniProt O95076 139-225, L168Q) (O95076 139-225 L168Q): as the sequence (O95076 139-225 N203S) above, with L30Q, S65N counted along it
Chain of ALX3 (Homo sapiens, UniProt O95076 139-225, L168V) (O95076 139-225 L168V): as the sequence (O95076 139-225 N203S) above, with L30V, S65N counted along it
Chain of MSX2 (Homo sapiens, UniProt P35548 130-214, R199I) (P35548 130-214 R199I): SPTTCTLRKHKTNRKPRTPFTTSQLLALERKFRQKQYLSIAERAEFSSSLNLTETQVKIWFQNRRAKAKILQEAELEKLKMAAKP

GTACGTAA
binding signal (PAX4 [1]): 10.4 upbm affinity estimate (log intensity, higher = more binding, comparable within an allelic series)
binding signal (PAX4 [2]): 10.6 upbm affinity estimate (log intensity, higher = more binding, comparable within an allelic series)
binding signal (PAX4 [3]): 10.6 upbm affinity estimate (log intensity, higher = more binding, comparable within an allelic series)

CGGGGCGC
binding signal (PAX4 [1]): 9.09 upbm affinity estimate (log intensity, higher = more binding, comparable within an allelic series)
binding signal (PAX4 [2]): 9 upbm affinity estimate (log intensity, higher = more binding, comparable within an allelic series)
binding signal (HOXA2 [4]): 7.19 upbm affinity estimate (log intensity, higher = more binding, comparable within an allelic series)
binding signal (PAX4 [3]): 8.96 upbm affinity estimate (log intensity, higher = more binding, comparable within an allelic series)
binding signal (HOXA2 [5]): 9.85 upbm affinity estimate (log intensity, higher = more binding, comparable within an allelic series)
binding signal (PAX4 [6]): 8.91 upbm affinity estimate (log intensity, higher = more binding, comparable within an allelic series)
binding signal (PAX4 [7]): 9.04 upbm affinity estimate (log intensity, higher = more binding, comparable within an allelic series)
binding signal (PAX4 [8]): 9.06 upbm affinity estimate (log intensity, higher = more binding, comparable within an allelic series)
binding signal (HOXA2 [9]): 10.3 upbm affinity estimate (log intensity, higher = more binding, comparable within an allelic series)
binding signal (HOXA2 [10]): 7.21 upbm affinity estimate (log intensity, higher = more binding, comparable within an allelic series)

CCCCGGAG
binding signal (PAX4 [1]): 9.33 upbm affinity estimate (log intensity, higher = more binding, comparable within an allelic series)
binding signal (PAX4 [2]): 9.37 upbm affinity estimate (log intensity, higher = more binding, comparable within an allelic series)
binding signal (NKX2-6): 9.25 upbm affinity estimate (log intensity, higher = more binding, comparable within an allelic series)
binding signal (PAX4 [3]): 9.35 upbm affinity estimate (log intensity, higher = more binding, comparable within an allelic series)
binding signal (PAX4 [6]): 9.22 upbm affinity estimate (log intensity, higher = more binding, comparable within an allelic series)
binding signal (PAX4 [7]): 9.27 upbm affinity estimate (log intensity, higher = more binding, comparable within an allelic series)
binding signal (PAX4 [8]): 9.32 upbm affinity estimate (log intensity, higher = more binding, comparable within an allelic series)

AGGGGGCC
binding signal (PAX4 [1]): 8.96 upbm affinity estimate (log intensity, higher = more binding, comparable within an allelic series)
binding signal (PAX4 [2]): 9.02 upbm affinity estimate (log intensity, higher = more binding, comparable within an allelic series)
binding signal (HOXA2 [4]): 7.23 upbm affinity estimate (log intensity, higher = more binding, comparable within an allelic series)
binding signal (MSX2 [11]): 9.51 upbm affinity estimate (log intensity, higher = more binding, comparable within an allelic series)
binding signal (PAX4 [3]): 9.05 upbm affinity estimate (log intensity, higher = more binding, comparable within an allelic series)
binding signal (HOXA2 [5]): 10.2 upbm affinity estimate (log intensity, higher = more binding, comparable within an allelic series)
binding signal (PAX4 [6]): 9.04 upbm affinity estimate (log intensity, higher = more binding, comparable within an allelic series)
binding signal (MSX2 [12]): 9.64 upbm affinity estimate (log intensity, higher = more binding, comparable within an allelic series)
binding signal (PAX4 [7]): 9.04 upbm affinity estimate (log intensity, higher = more binding, comparable within an allelic series)
binding signal (MSX2 [13]): 9.59 upbm affinity estimate (log intensity, higher = more binding, comparable within an allelic series)
binding signal (PAX4 [8]): 9.1 upbm affinity estimate (log intensity, higher = more binding, comparable within an allelic series)
binding signal (HOXA2 [9]): 10.2 upbm affinity estimate (log intensity, higher = more binding, comparable within an allelic series)
binding signal (HOXA2 [10]): 7.17 upbm affinity estimate (log intensity, higher = more binding, comparable within an allelic series)

CCCCTGGC
binding signal (PAX4 [1]): 9.25 upbm affinity estimate (log intensity, higher = more binding, comparable within an allelic series)
binding signal (PAX4 [2]): 9.29 upbm affinity estimate (log intensity, higher = more binding, comparable within an allelic series)
binding signal (MSX2 [11]): 9.36 upbm affinity estimate (log intensity, higher = more binding, comparable within an allelic series)
binding signal (PAX4 [3]): 9.32 upbm affinity estimate (log intensity, higher = more binding, comparable within an allelic series)
binding signal (PAX4 [6]): 9.09 upbm affinity estimate (log intensity, higher = more binding, comparable within an allelic series)
binding signal (MSX2 [12]): 9.68 upbm affinity estimate (log intensity, higher = more binding, comparable within an allelic series)
binding signal (PAX4 [7]): 9.12 upbm affinity estimate (log intensity, higher = more binding, comparable within an allelic series)
binding signal (MSX2 [13]): 9.68 upbm affinity estimate (log intensity, higher = more binding, comparable within an allelic series)
binding signal (PAX4 [8]): 9.26 upbm affinity estimate (log intensity, higher = more binding, comparable within an allelic series)

CTAATAAC
binding signal (PAX4 [1]): 11.1 upbm affinity estimate (log intensity, higher = more binding, comparable within an allelic series)
binding signal (PAX4 [2]): 11.3 upbm affinity estimate (log intensity, higher = more binding, comparable within an allelic series)
binding signal (PAX4 [3]): 11.1 upbm affinity estimate (log intensity, higher = more binding, comparable within an allelic series)
binding signal (PAX4 [6]): 10.4 upbm affinity estimate (log intensity, higher = more binding, comparable within an allelic series)

CCAGGGGG
binding signal (PAX4 [1]): 9.05 upbm affinity estimate (log intensity, higher = more binding, comparable within an allelic series)
binding signal (PAX4 [2]): 9.19 upbm affinity estimate (log intensity, higher = more binding, comparable within an allelic series)
binding signal (ALX3 [14]): 7.64 upbm affinity estimate (log intensity, higher = more binding, comparable within an allelic series)
binding signal (PAX4 [3]): 9.12 upbm affinity estimate (log intensity, higher = more binding, comparable within an allelic series)
binding signal (PAX4 [6]): 9.04 upbm affinity estimate (log intensity, higher = more binding, comparable within an allelic series)
binding signal (ALX3 [15]): 7.54 upbm affinity estimate (log intensity, higher = more binding, comparable within an allelic series)
binding signal (PAX4 [7]): 9.08 upbm affinity estimate (log intensity, higher = more binding, comparable within an allelic series)
binding signal (ALX3 [16]): 7.58 upbm affinity estimate (log intensity, higher = more binding, comparable within an allelic series)
binding signal (ALX3 [17]): 7.54 upbm affinity estimate (log intensity, higher = more binding, comparable within an allelic series)
binding signal (PAX4 [8]): 9.06 upbm affinity estimate (log intensity, higher = more binding, comparable within an allelic series)
binding signal (ALX3 [18]): 7.57 upbm affinity estimate (log intensity, higher = more binding, comparable within an allelic series)

GGGGGGGA
binding signal (PAX4 [1]): 9.06 upbm affinity estimate (log intensity, higher = more binding, comparable within an allelic series)
binding signal (PAX4 [2]): 9.13 upbm affinity estimate (log intensity, higher = more binding, comparable within an allelic series)
binding signal (HOXA2 [4]): 6.89 upbm affinity estimate (log intensity, higher = more binding, comparable within an allelic series)
binding signal (ALX3 [14]): 7.53 upbm affinity estimate (log intensity, higher = more binding, comparable within an allelic series)
binding signal (PAX4 [3]): 9.12 upbm affinity estimate (log intensity, higher = more binding, comparable within an allelic series)
binding signal (HOXA2 [5]): 9.81 upbm affinity estimate (log intensity, higher = more binding, comparable within an allelic series)
binding signal (PAX4 [6]): 9.01 upbm affinity estimate (log intensity, higher = more binding, comparable within an allelic series)
binding signal (ALX3 [15]): 7.53 upbm affinity estimate (log intensity, higher = more binding, comparable within an allelic series)
binding signal (PAX4 [7]): 9.15 upbm affinity estimate (log intensity, higher = more binding, comparable within an allelic series)
binding signal (ALX3 [16]): 7.42 upbm affinity estimate (log intensity, higher = more binding, comparable within an allelic series)
binding signal (ALX3 [17]): 7.45 upbm affinity estimate (log intensity, higher = more binding, comparable within an allelic series)
binding signal (PAX4 [8]): 9.15 upbm affinity estimate (log intensity, higher = more binding, comparable within an allelic series)
binding signal (HOXA2 [9]): 10.2 upbm affinity estimate (log intensity, higher = more binding, comparable within an allelic series)
binding signal (ALX3 [18]): 7.55 upbm affinity estimate (log intensity, higher = more binding, comparable within an allelic series)
binding signal (HOXA2 [10]): 7.05 upbm affinity estimate (log intensity, higher = more binding, comparable within an allelic series)
